In PubChem BioAssay (NCI):
This is part of a sample that, as a whole, favours compounds with a hit. Of some 83,000 tested, about 20% had one in any assay.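 Negative percent growth values reflect cell death: -40 means 40% of the cells present at the start died, and -100 means all died.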 Calls of active or inactive are those of the source. The calls were made as follows: active = growth percent below 10; inactive = the rest.

These compounds were tested on RXF 393 renal (assay: NCI-60 one-dose screen, 48 h (100 = growth as untreated, 0 = no growth, -100 = all killed)). Conditions: 10 µM unless noted.

Structure (SMILES)	growth
Cn1c2ccccc2c2c3c(c4c5cc(Br)ccc5n(C)c4c21)C(=O)N(O)C3=O	-24.8% (active)
c1ccc2cc(Cn3cc(CSc4nc5ccccc5s4)nn3)ccc2c1	98.3% (inactive)
COCCn1cc(-c2nc(-c3cc4cccnc4n3C)cs2)c2ccccc21	70.7% (inactive)
COc1ccc(C2[C@@H](Cl)C(=O)N2c2cc(OC)c(OC)c(OC)c2)cc1Cl (stereo not given in full)	-2.33% (active)
N#Cc1nn(-c2cc(=O)[nH]c3ccc(Br)cc23)c(N)c1C#N	115% (inactive)
CC1=C2CC/C(C)=C/CC[C@]3(C)O[C@H]3CC/C(C)=C/[C@H]2OC1	126% (inactive)
CN(C)CCCn1c2c(c3cnccc3c1=O)C(=O)c1ccccc1-2	-28.4% (active)
CN1CCOCCN(C)Cc2ccc3ccc(cc3c2)CN(C)CCOCCN(C)Cc2ccc3ccc(cc3c2)C1	75.9% (inactive)
COc1ccc2c(O)c(/C=C3\N=Nc4ncccc43)oc2c1C[C@@H]1CCNC[C@H]1F	-68.1% (active)
COc1cc(/C=C2\C(=O)N(CCCOc3cc(O)c4c(=O)cc(-c5ccccc5)oc4c3)c3ccccc32)cc(OC)c1O	91.6% (inactive)
Cc1ccc(S(=O)(=O)c2nc(-c3ccccc3)oc2SCC(N)=O)cc1	99% (inactive)
C=CN(C(=O)N1CCN(c2cc3c(cc2F)c(=O)c(C(=O)O)cn3C2CC2)CC1)c1nc(-c2ccccc2)cs1	103% (inactive)
Cc1ccc(NC(=O)c2sc3nc(C)c(C(O)c4ccccc4)cc3c2N)cc1 (stereo not given)	39.3% (inactive)
Nc1c(Br)cc2c(c1Br)Cc1cc([N+](=O)[O-])ccc1-2	115% (inactive)
Cn1cc(-c2nc3c(F)cc4[nH]ncc4c3c3c2CCCC3)c(C(F)(F)F)n1	23% (inactive)
CCCCCc1ccc(S(=O)(=O)Nc2ccc3nc(N)oc3c2)cc1	77.4% (inactive)
Nc1ncnc2c1N=C(c1ccc(F)cc1)CC(c1cccc(Nc3ccnc4cc(Cl)ccc34)c1)N2 (stereo not given)	39.1% (inactive)
CCOC(=O)c1[nH]cc2c1CCc1sc(Nc3ccccn3)nc1-2	86.2% (inactive)
C=C(C)[C@@H]1CC[C@]2(CO)CC[C@]3(C)[C@H](CC[C@@H]4[C@@](C)(CCCN)[C@H](C(=C)C)CC[C@]43C)[C@@H]12	-85.3% (active)
CCN1C(=O)N(c2ccccc2)C2NC(=S)N(/N=C/C=C/c3ccccc3OC)C21 (stereo not given)	62.2% (inactive)

Structure (SMILES)	growth
CN1c2ccccc2S(=O)(=O)n2c(SCC(=O)Nc3nc4ccc(F)cc4s3)nnc21	-23.2% (active)
Clc1ccc(Nc2nnc(CNc3ccccc3)c3ccccc23)cc1	25.7% (inactive)
N#C/C(=C\c1ccc(-c2cccc(Cl)c2)o1)C(=O)Nc1ncc(Cc2ccc(Cl)cc2)s1	86.7% (inactive)
CN(C)CCC(CCN(C)C)(C(=O)O)c1ccccc1	112% (inactive)
CC1(C)CC[C@]23CC[C@]4(C)[C@H](CC[C@@H]5[C@@]6(C)C/C(=C/O)C(=O)C(C)(C)[C@@H]6CC[C@]54C)[C@H]2[C@H]1OC3	121% (inactive)
CN(C)C1CN(C(=O)c2cc(-c3ccc4ncnc(N5CCc6cc(F)c(Cl)cc65)c4c3)cnc2N)C1	-32% (active)
Cc1[nH]n(-c2cccc(Cl)c2)c(=O)c1/C=C1\C=c2ccccc2=CC1=O	-76.9% (active)
COCCn1cc(-c2csc(-c3c[nH]c4ccccc34)n2)c2cccnc21	72.2% (inactive)
COC(=O)c1c2c(c[n+]([O-])c1C)C(=O)C=C(NCc1ccccc1)C2=O	-94.1% (active)
ClC(Cl)c1nc(-c2ccccc2)n2nc(-c3ccccc3)cc2n1	-68% (active)
CN(C)c1ccc([C@@H](C(=O)Nc2cccc([N+](=O)[O-])c2)N(C(=O)c2cc3ccccc3[nH]2)c2cccc([N+](=O)[O-])c2)cc1	100% (inactive)
CC(C)(Sc1cc(C(C)(C)C)c(O)c(C(C)(C)C)c1)Sc1cc(C(C)(C)C)c(OC(=O)CCC(=O)O)c(C(C)(C)C)c1	67% (inactive)
COc1cc(C=C2C(=O)NC(=S)NC2=O)cc(CN2CCCC2)c1O	103% (inactive)
Cc1cc(C)c2c(c1)N(C)c1ncnc(-n3c(C)nc4cc(C)ccc43)c1CC2C (stereo not given)	-10.4% (active)
Brc1ccc(Nc2nc(Nc3cnc4ccccc4c3)c3[nH]cnc3n2)cc1	75.8% (inactive)
COc1cc(C[C@H]2COc3cc(O)cc(O)c3C2=O)ccc1O	34.7% (inactive)
CC(=O)c1c(Nc2cccc(F)c2)[nH]c2c(Cl)cc(Cl)c(Cl)c2c1=O	4.14% (active)
COC12C=C/C(=C(/C(=O)OCc3csc(SC)n3)C(=O)CCCCCCCCC3(OC)C=C/C(=C(/C(=O)OCc4cnc(SC)s4)C(=O)CCCCCCCC1)O3)O2 (stereo not given)	-35.4% (active)
COC12C=C/C(=C(/C(=O)OCCSc3ccnn3C)C(=O)CCCCCCCCC3(OC)C=C/C(=C(/C(=O)OCCSc4ccnn4C)C(=O)CCCCCCCC1)O3)O2	-79.1% (active)
O=C(/C=C/C12c3ccccc3C(c3ccccc31)C1C(=O)NC(=O)C12)c1ccco1 (stereo not given)	1.72% (active)
